DAX1 inh-1: DAX1 (NR0B1) inhibitors, primary screen, cell-based, HEK293, Gal4-DAX1, luciferase luminescence | Nuclear receptor subfamily 0 group B member 1 (Homo sapiens), P51843 | HEK293 Gal4-DAX1 luciferase reporter | inhibition, % at 6.75 µM | 340,000 tested, 0.99% active | AID 504766, 2011;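 active = inhibition above the mean over all tested compounds plus 3 SD, cut at about 4.2% in these data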;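 also: 0% = DAX1-transfected cells with DMSO and 100% = empty-vector control cells with DMSO; inhibition shows as a rise in luminescence from relieved DAX1 repression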
Target sequence (P51843 207-470 limits assumed): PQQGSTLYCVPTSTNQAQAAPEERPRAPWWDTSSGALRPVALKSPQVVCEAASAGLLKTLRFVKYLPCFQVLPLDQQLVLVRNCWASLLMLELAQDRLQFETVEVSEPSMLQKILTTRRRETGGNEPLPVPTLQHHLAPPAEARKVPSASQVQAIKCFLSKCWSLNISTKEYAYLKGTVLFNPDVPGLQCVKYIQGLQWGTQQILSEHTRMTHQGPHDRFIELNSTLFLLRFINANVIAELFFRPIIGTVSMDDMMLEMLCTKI
ssDAF-12 act: S. stercoralis DAF-12 nuclear receptor activators, primary screen, cell-based, luminescence, HEK293, GRIP1 co-expression, lit1-tk-luc; Nuclear hormone receptor DAF-12 (Strongyloides stercoralis); HEK293 ssDAF-12/GRIP1 lit1-tk-luc reporter; % of 3 µM dafachronic acid response; activation, % at 6.8 µM; 370,000 tested, 1% active; AID 652126, 2013;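 active = activation above the mean over all tested compounds plus 3 SD, cut at about 0.9% in these data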;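 also: 0% = DMSO-only wells and 100% = 3 µM delta7-dafachronic acid wells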
DAX1 inh-2: DAX1 (NR0B1) inhibitors on StAR promoter, primary screen, cell-based, luminescence, SF-1 (NR5A1), full-length DAX-1. HEK293T StAR-luciferase reporter, SF-1/DAX-1 repression relief. inhibition, % at 6.8 µM. 370,000 tested, 1.1% active;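 active = inhibition above the mean over all tested compounds plus 3 SD, cut at about 3.6% in these data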;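 also: 0% = DAX-1 cells with DMSO and 100% = cells lacking DAX-1 with DMSO; higher inhibition means more luminescence from relief of DAX-1 repression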
hcDAF-12 act: H. contortus DAF-12 nuclear receptor activators, primary screen, cell-based, luminescence, HEK293, lit1-tk-luc reporter; activation, % at 6.8 µM; 370,000 tested, 1.4% active; HEK293 hcDAF-12 lit1-tk-luc reporter; 0% DMSO, 100% Δ7-dafachronic acid;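 active = activation above the mean of all tested compounds plus 3 SD, cut at about 5.5% in these data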;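 also: 100% = response to 3 µM Δ7-dafachronic acid high control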
FXN GAA850 act: FXN promoter activators, primary screen, cell-based, luciferase luminescence, HEK293 lucGAA850; HEK293 lucGAA850 FXN promoter luciferase reporter, 24 h; percent of 10 µM SAHA response; AID 540364, 2011; activation, % at 6 µM; 360,000 tested, 0.56% active;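 active = activation above the average of all compounds screened plus 3 SD, cutoff fixed separately per campaign, cut at about 7.5% in these data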;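 also: 0% = DMSO wells and 100% = 10 µM SAHA wells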
hgDAF12 agonist: H. glycines DAF-12 receptor agonists, primary screen, cell-based, luminescence, HEK293, GAL4 fusion, UAS-luciferase | activation, % at 6.8 µM | HEK293 GAL4-hgDAF12 UAS-luciferase reporter, agonist luminescence; normalized to butyrate control | AID 687014, 2013 | 370,000 tested, 1.8% active;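 active = activation above a cutoff set at the mean of all screened compounds plus 3 SD, cut at about 10% in these data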;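 also: 0% = DMSO wells and 100% = sodium butyrate wells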
Numbers without * were called inactive; · = not tested or not shown. Sampled rows, rich in hits. Any-hit rate of the full collection: about 4.5%.

SMILES	DAX1 inh-1	ssDAF-12 act	DAX1 inh-2	hcDAF-12 act	FXN GAA850 act	hgDAF12 agonist
Cc1cccc(C)c1NC(=O)C(c1ccncc1)n1c(=O)c(-c2ccco2)nc2ccccc21 (stereo unspecified)	·	2.1*	2	5	·	5
Cc1occc1C(=O)N/N=C/C=C/c1ccccc1	4	0	4	1	6	8
COc1cccc(NC(=O)C2CCCN2C(=O)NCc2ccccc2OC)c1 (stereo unspecified)	·	-2	0	-2	·	-1
COc1ccc(C)cc1N(C(=O)c1cccc(F)c1)c1nc2ccccc2s1	0	0	0	6.5*	-1	1
COc1ccc(C2CC(c3ccc(Cl)cc3)=NN2c2ccc(S(N)(=O)=O)cc2)cc1 (stereo unspecified)	0	-1	-1	0	-2	1
C[C@@H](C(=O)N=c1sc2ccccc2n1C)N1C(=O)C2CC=CCC2C1=O (stereo partly specified)	-1	1.0*	0	1	0	-1
Cc1ccn2cc(-c3cccc(NC(=O)c4cccs4)c3)nc2c1	1	-1	0	-1	3	11*
Cc1cccc(N2CCN(C(=O)CN3C(=O)C4CC=CCC4C3=O)CC2)c1C (stereo unspecified)	1	0	2	2	1	11*
CCC(=O)Nc1nnc(/C=C/c2ccccc2)s1	5.3*	-1	1	0	4	6
COC(=O)c1ccc(C(=O)N2CCCC(N3CCN(c4ccc(F)cc4)CC3)C2)nc1 (stereo unspecified)	0	-1	-2	1	1	-1
CCn1c(SCC(=O)c2cc(OC)ccc2OC)nnc1C(C)C	2	1.2*	1	3	0	3
N#Cc1ccccc1NC(=S)NC(=O)C1CCC1	4.3*	-1	0	-1	0	-1
O=C(NC1CCCCN(Cc2cccc(F)c2)C1=O)c1ccc(F)cc1 (stereo unspecified)	·	-2	0	-2	·	0
Cc1nc2ccc(NC(=O)c3sccc3C)cc2s1	1	-1	2	0	7	12*
O=C(CSc1ncccn1)Nc1cc(Cl)ccc1[N+](=O)[O-]	4.8*	0	0	0	-2	2
Cc1ccc(/C=N/NC(=O)C(=O)N/N=C/c2ccc(C)o2)o1	0	-2	0	-1	2	3
CCOc1ccc2oc(C(=O)NC(C)(C)CC)c(C)c2c1	3	-1	1	0	4	13*
c1ccc(NC(c2ccccc2)c2ccncc2)cc1 (stereo unspecified)	2	1.4*	0	0	0	1
COC(=O)C1CN(Cc2ccccc2)CCS(=O)(=O)N1Cc1ccc(OC)cc1 (stereo unspecified)	·	-1	-1	-3	·	0
Cc1cc2[nH]c(=O)c(=O)[nH]c2cc1S(=O)(=O)Nc1ccccc1F	4.6*	-1	-1	-1	-3	-1
CC(=O)Nc1c(O)[nH]c2ccccc12	0	-1	0	1	-1	1
Cc1ccc(S(=O)(=O)CCC(=O)OCC(=O)N2CCc3ccccc32)cc1	-1	-1	0	0	0	0
COC(=O)CSc1nc2ccccn2c(=O)c1C=O	4	1.5*	2	6.3*	3	5
COc1cc(Br)cc(/C=C/c2ccc3cccc(O)c3n2)c1OC	0	-1	-1	-1	-1	0
Cc1c(/C=N/NC(=O)c2ccc(Br)o2)cnn1C	·	0	1	6.2*	1	9
SMILES	DAX1 inh-1	ssDAF-12 act	DAX1 inh-2	hcDAF-12 act	FXN GAA850 act	hgDAF12 agonist
Cc1ccc(N2C(=O)N(CC(=O)Nc3cccc([N+](=O)[O-])c3C)C(=O)C2C)cc1 (stereo unspecified)	-1	-1	0	1	3	2
CC(C)(C)c1ccc(OC(=O)N2CCOCC2)cc1	1	0	2	4	5	11*
Oc1ccc(N=Cc2ccc(O)c(O)c2)cc1	1	·	·	·	-1	·
O=C(Nc1c(F)c(F)c(F)c(F)c1F)OC[C@@H]1CSCCS(=O)(=O)N1	·	0	3.6*	-1	·	2
Nc1c(C(=O)c2ccc(Br)s2)oc2ccccc12	0	0	0	3	3	4
CCCCC(=O)N[C@H]1CC[C@@]23CCCN2C(=O)CCC[C@H]3[C@H]1CCC	·	-1	·	0	·	0
Fc1ccccc1CSc1nc2ccccc2[nH]1	0	0	3	5	4	12*
CSCCC(c1nc2ccccc2[nH]1)n1c(-c2cc(C(F)(F)F)cc(C(F)(F)F)c2)nc2ccccc21 (stereo unspecified)	·	-1	0	-1	·	-4
COc1ccc(NC(C)=O)cc1S(=O)(=O)Nc1ccc(C(=O)N2CCCC2)cc1	4.4*	-1	0	1	2	-1
COC(=O)[C@]12CCCCC=C1N(Cc1cccc3ccccc13)C(=O)[C@H](CC(=O)N1CCN(C(=O)c3ccco3)CC1)C2	·	-1	-1	-2	·	0
CN1/C(=C/c2cc[n+](C)c3ccccc23)C=Cc2ccccc21	-4	·	·	·	-8	·
COc1ccc(-c2ocnc2C(=O)NCc2nn(-c3ccccc3)nc2C)cc1	-4	-2	-1	-4	2	-5
COc1ccc(C(=O)Nc2nc3ccccc3[nH]2)cc1	-4	-1	0	0	-7	-6
CCOc1ncccc1C(=O)NCc1ccccc1Cl	5.7*	-2	0	-1	1	1
Cc1ccc(N(C)C2=NC(=O)CS2)cc1Cl	1	-1	0	0	3	0
Fc1ccc(-c2csc(NC3=NCCC3)n2)cc1	-1	-1	1	0	2	1
Cc1[nH]c2ccccc2c1Cc1n[nH]c(=S)o1	4.7*	0	0	2	-2	6

Compound activity from PubChem.
